The nature of assay [1]: NCI Yeast Anticancer Drug Screen. Data for the rad50 strain (AID 155).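 Further: 0% = growth of vehicle-only cultures of the same strain.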 The settings on record: S. cerevisiae rad50 strain growth inhibition, hits give high values. In a few lines:
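Yeast carrying a defined DNA repair defect were exposed to test compounds, and growth was compared with vehicle-treated controls to give percent inhibition.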

Assay [2] in a line: NCI Yeast Anticancer Drug Screen. Data for the mec2-1 strain (AID 157). The conditions noted are these: S. cerevisiae mec2-1 strain, hits give high values. A digest of the protocol: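 mec2-1 yeast strain, carrying an alteration in DNA damage repair or cell cycle control, was exposed to compounds; growth inhibition was measured relative to vehicle-treated controls.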
Assay [3] in a line: NCI Yeast Anticancer Drug Screen. Data for the sgs1 mgt1 strain (AID 161).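 Further: 0% = growth of cultures given vehicle only.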 The conditions noted are these: S. cerevisiae sgs1 mgt1 strain, hits give high values. A digest of the protocol:
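Growth of a repair-deficient yeast mutant was monitored after compound treatment and expressed as inhibition relative to vehicle-treated cultures.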

A short description of assay [4]: NCI Yeast Anticancer Drug Screen. Data for the bub3 strain (AID 167). The settings on record: S. cerevisiae bub3 mutant strain, hits give high values. In a few lines: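 Compounds were applied to a genetically altered yeast strain carrying a cell-cycle control defect. Growth inhibition was scored against vehicle-treated controls.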
Assay [5] can be described thus: NCI Yeast Anticancer Drug Screen. Data for the mlh1 rad18 strain (AID 175). The settings on record: S. cerevisiae mlh1 rad18 strain growth inhibition, hits give high values. In a few lines: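 Growth inhibition of the yeast strain was measured after compound exposure and expressed relative to vehicle-treated controls. The strain carries defined defects in DNA damage repair.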

Assay [6] in a line: NCI Yeast Anticancer Drug Screen. Data for the cln2 rad14 strain (AID 165).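 Further: 0% = growth equal to vehicle treated cultures.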 The settings on record: S. cerevisiae cln2 rad14 strain, hits give high values. In a few lines: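 Yeast carrying cln2 and rad14 alterations (cell cycle control and DNA damage repair) were exposed to compounds. Growth inhibition was measured against vehicle-treated controls.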
Setting [7] is: at 5.0 µM (retest, dose inferred, filed as 0.5).
Setting [8] is: at 50.0 µM (retest, dose inferred, filed as 5.0).

The panel holds about 79,000 compounds, 15% with a hit somewhere; the sample as a whole holds those more often. A number with no mark means an inactive call. Active and inactive are the calls of the source. No stated cut-off is given here; in the data, active means growth inhibition above about 70%; inactive means the rest.

Our source for the growth inhibition values is PubChem BioAssay (NCI).

With `Nc1ccc2nc3c(nc2c1)C(=O)c1ccccc1-3`, the growth inhibition in assay [1] (setting [7]) was 47%; in assay [1] (setting [8]) it was 93% (active); in assay [1] (at 50.0 µM) it was 85.5% (active); in assay [2] (setting [7]), 10%; in assay [2] (setting [8]) it was 93% (active); in assay [2] (at 50.0 µM), 86.5% (active). The growth inhibition in assay [3] (setting [7]) is 19%; in assay [3] (setting [8]), 88% (active); in assay [3] (at 50.0 µM), 85% (active); in assay [4] (setting [7]) it was 15%; in assay [4] (setting [8]), 94% (active); in assay [4] (at 50.0 µM), 87.6% (active). Besides, the growth inhibition in assay [5] (setting [7]) was 21%; in assay [5] (setting [8]), 93% (active); in assay [5] (at 50.0 µM), 89.5% (active).
As to `COC(=O)c1cccc2cccc(C(=O)Nc3ccc(Cl)cc3)c12`, the growth inhibition was 68% in assay [1] (setting [7]); 99% (active) in assay [1] (setting [8]); 90.2% (active) in assay [1] (at 50.0 µM); 67% in assay [2] (setting [7]); 100% (active) in assay [2] (setting [8]); 93% (active) in assay [2] (at 50.0 µM). The growth inhibition in assay [6] (setting [7]) is 42%; in assay [6] (setting [8]) it was 99% (active); in assay [6] (at 50.0 µM), 92% (active); in assay [4] (setting [7]), 82% (active); in assay [4] (setting [8]), 82% (active); in assay [4] (at 50.0 µM), 91.9% (active). The growth inhibition in assay [5] (setting [7]) was 87% (active); in assay [5] (setting [8]), 99% (active); in assay [5] (at 50.0 µM) it was 90.3% (active).
With `CCCC(=O)Oc1ccc(-c2ccccc2Br)cc1`, the growth inhibition in assay [1] (setting [7]) was 4%; in assay [1] (setting [8]), 67%; in assay [1] (at 50.0 µM), 92.5% (active); in assay [2] (setting [7]) it was 3%; in assay [2] (setting [8]), 34%; in assay [2] (at 50.0 µM), 82.5% (active). Also, the growth inhibition in assay [3] (setting [7]) is 10%; in assay [3] (setting [8]) it was 44%; in assay [3] (at 50.0 µM), 93.5% (active); in assay [6] (setting [7]), 4%; in assay [6] (setting [8]), 50%; in assay [6] (at 50.0 µM), 89.2% (active). In addition, the growth inhibition in assay [5] (setting [7]) is 2%; in assay [5] (setting [8]) it was 31%; in assay [5] (at 50.0 µM), 88.1% (active).
As for `O=C(Nc1ccccc1)OCCc1ccc(Br)cc1`, the growth inhibition in assay [1] (setting [7]) was -10%; in assay [1] (setting [8]), -9%; in assay [1] (at 50.0 µM) it was 13.2%; in assay [2] (setting [7]) it was -23%; in assay [2] (setting [8]), -31%; in assay [2] (at 50.0 µM), 23.7%. Also, the growth inhibition was -1% in assay [3] (setting [7]); -11% in assay [3] (setting [8]); 14.4% in assay [3] (at 50.0 µM); 1% in assay [6] (setting [7]); -2% in assay [6] (setting [8]); -7.85% in assay [6] (at 50.0 µM). Besides, the values for the growth inhibition in assay [5] (setting [7]), in assay [5] (setting [8]) and in assay [5] (at 50.0 µM) were -5%, 0% and -3.25%, respectively.
For `CC(=O)OCC1(O)OCC(OC(C)=O)C(OC(C)=O)C1OC(C)=O` (configuration not stated), the growth inhibition in assay [1] (setting [7]) is 18%; in assay [1] (setting [8]), -21%; in assay [1] (at 50.0 µM) it was 12.2%; in assay [2] (setting [7]), -15%; in assay [2] (setting [8]), -20%; in assay [2] (at 50.0 µM), -2.6%. Besides, the growth inhibition in assay [3] (setting [7]) is -4%; in assay [3] (setting [8]), 9%; in assay [3] (at 50.0 µM), 12.6%; in assay [4] (setting [7]), 6%; in assay [4] (setting [8]), -25%; in assay [4] (at 50.0 µM), 7.9%. In addition, the growth inhibition in assay [5] (setting [7]) is -4%; in assay [5] (setting [8]) it was -14%; in assay [5] (at 50.0 µM), 12.9%.
`O=C(O)C1CC2C3(Cl)C(Cl)=C(Cl)C(Cl)C2(CC1c1c2ccc(=O)c(O)c-2oc2c(O)c(O)ccc12)C3(Cl)Cl` (configuration not stated): the growth inhibition is 5% in assay [1] (setting [7]); 96% (active) in assay [1] (setting [8]); 49.9% in assay [1] (at 50.0 µM); 21% in assay [2] (setting [7]); 97% (active) in assay [2] (setting [8]); 49.6% in assay [2] (at 50.0 µM). Further, the growth inhibition in assay [3] (setting [7]) is 3%; in assay [3] (setting [8]), 97% (active); in assay [3] (at 50.0 µM) it was -0.25%; in assay [6] (setting [7]), 9%; in assay [6] (setting [8]), 93% (active); in assay [6] (at 50.0 µM), 53.2%. In addition, the growth inhibition in assay [5] (setting [7]) is 4%; in assay [5] (setting [8]) it was 95% (active); in assay [5] (at 50.0 µM), 51.5%.
For the compound `CC1CC(c2ccccc2)CC(C)N1c1ccc2ccccc2c1` (configuration not stated), the growth inhibition in assay [1] (setting [7]) is 9%; in assay [1] (setting [8]) it was 82% (active); in assay [1] (at 50.0 µM) it was 77.8% (active); in assay [2] (setting [7]) it was 13%; in assay [2] (setting [8]), 74% (active); in assay [2] (at 50.0 µM), 69.3%. Also, the growth inhibition is 1% in assay [3] (setting [7]); 77% (active) in assay [3] (at 50.0 µM); 5% in assay [6] (setting [7]); 61% in assay [6] (setting [8]); 36.4% in assay [6] (at 50.0 µM); 0% in assay [4] (setting [7]). The growth inhibition in assay [4] (setting [8]) is 65%; in assay [4] (at 50.0 µM), 93.7% (active); in assay [5] (setting [7]), 2%; in assay [5] (setting [8]) it was 84% (active); in assay [5] (at 50.0 µM), 93.3% (active).
With `CC(=O)c1ccc(Br)cc1NC1=CC(=O)c2ncccc2C1=O`, the growth inhibition in assay [1] (setting [7]) is 95% (active); in assay [1] (setting [8]), 95% (active); in assay [1] (at 50.0 µM) it was 86.7% (active); in assay [2] (setting [7]), 88% (active); in assay [2] (setting [8]), 94% (active); in assay [2] (at 50.0 µM), 91.2% (active). Besides, the growth inhibition was 77% (active) in assay [6] (setting [7]); 90% (active) in assay [6] (setting [8]); 88.3% (active) in assay [6] (at 50.0 µM); 83% (active) in assay [4] (setting [7]); 95% (active) in assay [4] (setting [8]); 89.7% (active) in assay [4] (at 50.0 µM). The growth inhibition is 87% (active) in assay [5] (setting [7]), 95% (active) in assay [5] (setting [8]) and 87.3% (active) in assay [5] (at 50.0 µM).
As for `O=C1c2ccccc2C(c2ccccc2)(c2ccccc2)N1c1ccccc1`, the growth inhibition in assay [1] (setting [7]) was 3%; in assay [1] (setting [8]), 79% (active); in assay [1] (at 50.0 µM), 97% (active); in assay [2] (setting [7]), -1%; in assay [2] (setting [8]), 80% (active); in assay [2] (at 50.0 µM) it was 96.5% (active). Also, the growth inhibition was 28% in assay [3] (setting [7]); 90% (active) in assay [3] (setting [8]); 95.6% (active) in assay [3] (at 50.0 µM); 5% in assay [4] (setting [7]); 81% (active) in assay [4] (setting [8]); 95.7% (active) in assay [4] (at 50.0 µM). Further, the growth inhibition in assay [5] (setting [7]) was 57%; in assay [5] (setting [8]) it was 89% (active); in assay [5] (at 50.0 µM) it was 95.6% (active).
Consider `Cc1ccc(C(=Nc2ccccc2)N=P(c2ccccc2)(c2ccccc2)c2ccccc2)cc1`, for which the growth inhibition was 56% in assay [1] (setting [7]); 98% (active) in assay [1] (setting [8]); 90.6% (active) in assay [1] (at 50.0 µM); 45% in assay [2] (setting [7]); 99% (active) in assay [2] (setting [8]); 91.9% (active) in assay [2] (at 50.0 µM). Moreover, the growth inhibition in assay [3] (setting [7]) is 46%; in assay [3] (setting [8]), 100% (active); in assay [3] (at 50.0 µM) it was 90.5% (active); in assay [4] (setting [7]) it was 45%; in assay [4] (setting [8]), 99% (active); in assay [4] (at 50.0 µM), 88.2% (active). In addition, the growth inhibition is 61% in assay [5] (setting [7]), 99% (active) in assay [5] (setting [8]) and 91.5% (active) in assay [5] (at 50.0 µM).
As for `Cc1ccc2nc(C[n+]3ccc4ccccc4c3)ccc2c1`, the growth inhibition in assay [1] (setting [7]) was -1%; in assay [1] (setting [8]), 28%; in assay [1] (at 50.0 µM), 53.5%; in assay [2] (setting [7]) it was -1%; in assay [2] (setting [8]), 17%; in assay [2] (at 50.0 µM), 50.2%. Besides, the growth inhibition was -2% in assay [3] (setting [7]); 47% in assay [3] (setting [8]); 44.4% in assay [3] (at 50.0 µM); -5% in assay [6] (setting [7]); 5% in assay [6] (setting [8]); -1.8% in assay [6] (at 50.0 µM). Further, the growth inhibition in assay [5] (setting [7]) is 0%; in assay [5] (setting [8]), 16%; in assay [5] (at 50.0 µM), 55.9%.
